Sampled rows, rich in hits. Any-hit rate of the full collection: about 9.9%.
SW480 rereplic: inducers of DNA re-replication in SW480 colon cancer cells; SW480 DNA re-replication, Hoechst DNA content imaging, 48 h; Potency, µM (doses to about 46.1 µM), without a hit: top-dose re-replication activation, actives largely listed as activators; 1.8% of 340,000 active; also: potency is read from the fitted curve at half-maximal effect; % of control where 0% means no effect; nearly all actives have a fitted effect of over 55% in size
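First, 250 cells per well were seeded. Next, compound or vehicle (23 nL) was pinned in, plates sat 48 hr at 37 C. Finally Hoechst was added for 40 min before fluorescence scanning.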
KB-3-1 tox: kills parental KB-3-1 adenocarcinoma cells; KB-3-1 viability, CellTiter-Glo ATP luminescence, 72 h; AID 1347075; 1.4% of 400,000 active; Potency, µM (highest dose often 46.1 µM), actives largely listed as cytotoxic; also: potency is read from the fitted curve at half-maximal effect; % is scaled to controls: 0 for no effect and ±100 for the full control effect; nearly all actives have a fitted effect of over 60% in size
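Parental KB-3-1 adenocarcinoma cells in phenol-red-free DMEM with 10% FBS were pin-treated with compounds at several concentrations, incubated 72 h at 37 °C, and viability read by CellTiter-Glo luminescence; concentration-effect curves were fitted after normalization.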
IL-1B inflam inh: inflammasome signaling inhibition, IL-1 beta readout; THP-1 LPS/ATP IL-1B secretion, AlphaLISA, 16 h; stronger effect = lower value; activity change, % at 57.5 µM; 4.7% of 360,000 active; AID 743279; in the data active = activity change below about -50%; inconclusive = mostly about -30% to -49%; also: % is scaled to controls: 0 for no effect and ±100 for the full control effect
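THP-1 cells pretreated 1 hr with compounds (up to 57.5 uM final), then stimulated with LPS (250 ng/mL final) plus ATP (1.25 mM final); secreted IL-1B measured by AlphaLISA after 16 hr, decreased signal indicating inhibition.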
MCF10A rerep: induces DNA re-replication in MCF 10a normal breast cells; 2.9% of 350,000 active; Potency, µM (series often up to 46.1 µM), for the others: at the highest dose activity, positive = re-replication, most hits filed as activators; AID 624296; MCF 10A DNA re-replication, Hoechst nuclear intensity, 48 h; also: potency is read from the fitted curve at half-maximal effect; % of control where 0% means no effect; nearly all actives have a fitted effect of over 50% in size
KB-V1 cytotox: KB-V1 MDR subline cytotoxicity; KB-V1 MDR cells viability, CellTiter-Glo, 72 h; Potency, µM (doses to about 46.1 µM), usual class: cytotoxic; 3.4% of 400,000 active; also: potency is read from the fitted curve at half-maximal effect; % is scaled to controls: 0 for no effect and ±100 for the full control effect; nearly all actives have a fitted effect of over 60% in size
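Readout: CellTiter-Glo luminescence, 10 min after addition. Cells: KB-V1 MDR subline, 72 h at 37 degrees C with compound. Analysis: corrected, normalized data fitted to concentration-effect curves.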
Numbers without * were called inactive; i = inactive; ? = inconclusive; . = not tested or not shown; [ ] = dose if it differs, or a comment. Unless noted, calls follow the shape of the dose curve; as a rule, active = well fitted curve in the direction sought with a large enough effect; inconclusive = small, poorly fitted or top-dose-only effect, or another doubt; inactive = no such curve, though single readings can be large; an effect the other way counts as inactive or inconclusive.

SMILES	SW480 rereplic	KB-3-1 tox	IL-1B inflam inh	MCF10A rerep	KB-V1 cytotox
O=C(NC(c1cccnc1)c1ccc2c(c1)OCO2)C1CCN(CCOc2ccc(Cl)cc2Cl)CC1 (stereo not given)	.	i	-68*	.	i
CC(OC(=O)c1cc2sccc2n1C)C(=O)NCc1ccco1 (stereo not given)	0%	i	6	-12%	i
O=C(CN(c1ccccc1Cl)S(=O)(=O)c1ccccc1)NC1CC2CCC1C2 (stereo not given)	.	i	-7	.	?
CSc1nc(Oc2ccc3ccccc3c2)c2sccc2n1	21µM*	5.2µM*	76	?	?
COc1cccc(NC(=O)c2ccccc2-c2ccccc2)c1	3%	i	1	?	i
Cc1ccc(C(=O)N2CCN(Cc3nc4sc5c(c4c(=O)[nH]3)CCCC5)CC2)cc1	-4%	?	9	0%	16µM*
CC(=O)Nc1ccc(S(=O)(=O)Nc2ccc(S(=O)(=O)Nc3nc(C)cc(C)n3)cc2)cc1	-30%	i	-4	-40%	i
O=C(CN1CCOCC1)Nc1nc2ccc(Cl)cc2s1	3%	i	-12	1%	i
COc1ccc(N2CCC(CNC(=S)Nc3c(C)cc(C)cc3C)C2)cc1 (stereo not given)	8%	i	0	29%	i
CCOCCCn1c(=N)c(C(N)=S)cc2c(=O)n3cccc(C)c3nc21	?	?	-11	?	16µM*
CCOc1ccc(C(C)C)cc1S(=O)(=O)Nc1ccc(Cl)cn1	3%	i	13	1%	i
Cc1ccc2c(COC(=O)C3CSC4(C)CCC(=O)N34)cc(=O)oc2c1C (stereo not given)	4%	.	5	-71%	.
CCCCCCSc1ccc([C@H]2N[C@@](Cc3ccccc3)(C(=O)OC)[C@H]3C(=O)N(C)C(=O)[C@@H]23)cc1	-9%[9.22 µM]	?	?	5%	16µM*
Cc1ccc(NC(=O)c2nc(S(=O)(=O)Cc3ccccc3)ncc2Cl)cc1	20%	13µM*	-103*	?	?
O=c1c2sc3ccccc3c2n(Cc2ccccc2F)c(=O)n1-c1ccccc1Cl	.	i	.	.	i
CSc1ccccc1OCc1cc(C(=O)NC(C)Cc2cccc(C)n2)no1 (stereo not given)	-1%	.	-57*	30%	.
c1ccc(-c2csc(=Nc3cccnc3)n2CC2CCCO2)cc1 (stereo not given)	-2%	i	11	?	?
CCOC(=O)c1ccc(NC(=O)c2ccc(CN3C(=O)CCn4nc(C)cc43)cc2)cc1	.	i	.	.	i
Oc1c(CN2CCN(c3ccccn3)CC2)cc(Cl)c2cccnc12	7.3µM*	?	1	?	5.2µM*
O=C1CCCN1c1ccc(S(=O)(=O)Nc2ccc3c(c2)OCCO3)cc1	-2%	18µM*	-10	1%	18µM*
Cc1ccc(S(=O)(=O)N2CCN(c3ccccc3)CC2)cc1C(=O)NC1CCCCC1	-15%	?	?	2%	i
O=C(N/N=C/c1ccc2c(c1)OCO2)c1cc(-c2ccncc2)nc2ccccc12	16µM*	5.8µM*	26	5.8µM*	i
Cc1ccc2oc(C(=O)N3CCN(Cc4ncccc4C)CC3)c(C)c2c1	1%	i	0	-1%	i
O=C1C(C=Nc2ccccc2)=C(O)c2ccccc21	-6%	i	-14	-3%	i
CS(=O)(=O)N1CCN(c2ccccc2NC(=S)NC(=O)c2cccs2)CC1	10%	i	5	4%	?
SMILES	SW480 rereplic	KB-3-1 tox	IL-1B inflam inh	MCF10A rerep	KB-V1 cytotox
CCOC(=O)c1c(C)c(C(=O)NCc2ccco2)c(C)n1CC	3%	i	-4	-1%	i
CCN1/C(=C/c2sc(-c3ccccc3C)c[n+]2C)Sc2ccccc21	?	0.41µM*	-99*	21µM*	?
COc1ccc(C(=O)Oc2ccc(F)cc2C(=O)/C=C/c2ccc(OC)c(OC)c2)cc1	?	i	-1	0%	?
O=C(NCc1ccccc1Cl)c1ccc2c(c1)ncn2-c1cccc(F)c1	.	i	.	.	i
CCCS(=O)(=O)N1CCCC(c2nc(-c3cccc(OC)c3)no2)C1 (stereo not given)	2%	i	0	-3%	12µM*
COc1cc(OC)c(/C=C/c2ccc3ccccc3[n+]2C)c(OC)c1	.	0.73µM*	.	.	i
O=C(NCCC1=CCCCC1)c1ccc(=O)oc1	1%	i	-27	-183%[0.0737 µM]	i
Cc1nc(N2CCN(C(=O)c3ccco3)CC2)c2c3c(sc2n1)CC(C)CC3 (stereo not given)	-169%	i	-7	?	8.2µM*
CC(=O)N/N=C(\C)c1ccc2c(c1)OCCO2	-7%	?	7	-4%	23µM*
CCOc1cc2[nH]c(=S)n(Cc3ccc(C(=O)NCCN(CC)CC)cc3)c(=O)c2cc1OCC	?	i	-99*	?	i
CCN(CC)C(=O)CSc1nnc(-c2ccccc2)o1	?	i	-2	5.2µM*	i
COc1cccc(C(C)=C2SC(=S)NC2=O)c1	-3%	i	2	5%	21µM*
COCCCNc1oc(/C=C/c2ccccc2)nc1C#N	7.9µM*	i	-24	16µM*	i
CN(CC(=O)NCCc1ccccc1)S(=O)(=O)c1cccc2nsnc12	?	i	?	-18%	9.2µM*
Cc1ccccc1-c1noc(-c2ccc(N3CCC(C)CC3)c([N+](=O)[O-])c2)n1	.	i	.	.	i
CC(C)(C)n1ncc2c(=O)n(CC(=O)NCc3ccco3)cnc21	10%	?	19	?	?
COc1ccc(S(=O)(=O)n2ccnc2)cc1C(C)(C)C	.	i	.	.	?
Cc1ccc(Cn2c(=N)c(C(=O)NCC3CCCO3)cc3c(=O)n4ccccc4nc32)cc1 (stereo not given)	18µM*	i	-1	3.3µM*	i
COc1ccc(-c2c(-c3cc(OC)cc(OC)c3)n(C)c3ccc(-c4ccc5[nH]ccc5c4)cc23)cc1	-1%	23µM*	-14	?	i
CS(=O)(=O)c1ccc(Cl)c(NC(=O)CCl)c1	?	6.5µM*	-100*	?	21µM*
COCCSc1ncnc2c1oc1nc3c(cc12)COC(C)(C)C3	?	?	-2	15%	i
C=CC[C@@H](Cc1ccc(F)cc1)C(=O)OC[C@@H]1CCCN1C(=O)[C@H](CC=C)CC(=O)N[C@H](CO)Cc1ccccc1	18%	?	-70*	?	?
COc1ccc([N+](=O)[O-])cc1NC(=O)C(C)N(C)Cc1cccc(OC)c1OC (stereo not given)	17%	i	2	30%	8.2µM*
CCN(CC)S(=O)(=O)c1ccc(OC)c(NC(=O)c2ccc([N+](=O)[O-])cc2)c1	-3%	i	?	-2%	i

Screening data: PubChem BioAssay, National Center for Advancing Translational Sciences (NCATS)
